Our source for the growth inhibition values is PubChem BioAssay (NCI).

About 79,000 compounds went through this panel and 15% of them were active in at least one assay; those are over-represented in the sample as a whole. A number with no mark means an inactive call. Activity calls are given as the source filed them. No stated cut-off is given here; in the data, active means growth inhibition above about 70%; inactive means the rest.

Test [1] is described as follows: NCI Yeast Anticancer Drug Screen. Data for the rad50 strain (AID 155).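 Further: 0% = growth of vehicle-only cultures of the same strain.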 Conditions: S. cerevisiae rad50 strain growth inhibition, hits give high values. The procedure, abridged:
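Inhibition values express reduced yeast growth in compound-treated cultures relative to vehicle-treated controls.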

Test [2] can be described thus: NCI Yeast Anticancer Drug Screen. Data for the mec2-1 strain (AID 157). Particulars: S. cerevisiae mec2-1 strain, hits give high values. The procedure, abridged:
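Cells of the genetically defined mec2-1 yeast strain are incubated with test compound. Inhibition of growth is calculated against vehicle-treated controls.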

A short description of test [3]: NCI Yeast Anticancer Drug Screen. Data for the sgs1 mgt1 strain (AID 161).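 Further: 0% = growth of cultures given vehicle only.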 Particulars: S. cerevisiae sgs1 mgt1 strain, hits give high values. The procedure, abridged: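 Genetically altered yeast, compound exposure, growth inhibition relative to vehicle.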
Test [4] is described as follows: NCI Yeast Anticancer Drug Screen. Data for the cln2 rad14 strain (AID 165).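 Further: 0% = growth equal to vehicle treated cultures.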 Conditions: S. cerevisiae cln2 rad14 strain, hits give high values. The procedure, abridged:
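The screen exposed genetically defined yeast (cln2 rad14) to test compounds and scored growth inhibition relative to vehicle-treated controls.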

Test [5] in a line: NCI Yeast Anticancer Drug Screen. Data for the bub3 strain (AID 167). Conditions: S. cerevisiae bub3 mutant strain, hits give high values. The procedure, abridged: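 Steps: expose the mutant yeast strain to compound; grow alongside vehicle-treated cultures; measure growth; express inhibition against the vehicle cultures.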
A short description of test [6]: NCI Yeast Anticancer Drug Screen. Data for the mlh1 rad18 strain (AID 175). Conditions: S. cerevisiae mlh1 rad18 strain growth inhibition, hits give high values. The procedure, abridged:
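Compound-treated yeast growth, normalised to vehicle controls. Strain bears defined DNA repair mutations.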

Setting [7] is: at 5.0 µM (retest, dose inferred, filed as 0.5).
The mark [8] stands for this setting: at 50.0 µM (retest, dose inferred, filed as 5.0).

Turning to `COC1=CC(=O)C(C#CCOCc2ccccc2)=CC1=O`, the growth inhibition was 12% in test [1] (setting [7]); 99% (active) in test [1] (setting [8]); 99.1% (active) in test [1] (at 50.0 µM); 0% in test [2] (setting [7]); 99% (active) in test [2] (setting [8]); 99.2% (active) in test [2] (at 50.0 µM). For the same compound, the growth inhibition in test [3] (setting [7]) was -6%; in test [3] (setting [8]), 79% (active); in test [3] (at 50.0 µM), 99% (active); in test [4] (setting [7]), -8%; in test [4] (setting [8]) it was 98% (active); in test [4] (at 50.0 µM) it was 94.7% (active). The growth inhibition in test [5] (setting [7]) is -16%; in test [5] (setting [8]), 99% (active); in test [5] (at 50.0 µM), 93% (active); in test [6] (setting [7]), 8%; in test [6] (setting [8]), 99% (active); in test [6] (at 50.0 µM), 98.8% (active).

As for `CC(CCCOC(c1ccccc1)(c1ccccc1)c1ccccc1)OC(=O)Nc1ccccc1` (configuration not stated), the growth inhibition is 85% (active) in test [1] (setting [7]); 85% (active) in test [1] (setting [8]); 83.9% (active) in test [1] (at 50.0 µM); 81% (active) in test [2] (setting [7]); 81% (active) in test [2] (setting [8]); 85.8% (active) in test [2] (at 50.0 µM). The growth inhibition in test [3] (setting [7]) is 63%; in test [3] (setting [8]), 63%; in test [3] (at 50.0 µM), 84% (active); in test [4] (setting [7]) it was 92% (active); in test [4] (setting [8]), 92% (active); in test [4] (at 50.0 µM), 83% (active). Also, the growth inhibition in test [5] (setting [7]) was 69%; in test [5] (setting [8]), 69%; in test [5] (at 50.0 µM), 79.7% (active); in test [6] (setting [7]) it was 93% (active); in test [6] (setting [8]), 93% (active); in test [6] (at 50.0 µM) it was 81.5% (active).

Consider `CN1CCCC(C(=O)OCC(=O)C2(O)CCC3C4CCC5=CC(=O)CCC5(C)C4C(O)CC32C)C1` (configuration not stated), for which the growth inhibition is 13% in test [1] (setting [7]); 11% in test [1] (setting [8]); 29.2% in test [1] (at 50.0 µM); -5% in test [2] (setting [7]); 0% in test [2] (setting [8]); 5% in test [2] (at 50.0 µM). Further, the growth inhibition in test [3] (setting [7]) was -7%; in test [3] (setting [8]), 5%; in test [3] (at 50.0 µM), -11%; in test [4] (setting [7]), 3%; in test [4] (setting [8]), 8%; in test [4] (at 50.0 µM), 38.4%. Besides, the growth inhibition is -7% in test [5] (setting [7]); 9% in test [5] (setting [8]); 12.4% in test [5] (at 50.0 µM); -3% in test [6] (setting [7]); 35% in test [6] (setting [8]); 42.9% in test [6] (at 50.0 µM).

Turning to `COc1ccc(C(C)(C)c2cc3c(cc2OCCO)OCO3)cc1`, the growth inhibition in test [1] (setting [7]) was -1%; in test [1] (setting [8]), 82% (active); in test [1] (at 50.0 µM), 89.8% (active); in test [2] (setting [7]), 1%; in test [2] (setting [8]) it was 90% (active); in test [2] (at 50.0 µM) it was 92.2% (active). In addition, the growth inhibition in test [3] (setting [7]) was 4%; in test [3] (setting [8]) it was 92% (active); in test [3] (at 50.0 µM) it was 97% (active); in test [4] (setting [7]), 0%; in test [4] (setting [8]), 70% (active); in test [4] (at 50.0 µM), 60.1%. The growth inhibition in test [5] (setting [7]) was 13%; in test [5] (setting [8]) it was 90% (active); in test [5] (at 50.0 µM) it was 90.2% (active); in test [6] (setting [7]), 1%; in test [6] (setting [8]) it was 94% (active); in test [6] (at 50.0 µM), 93.3% (active).

In the case of `O=NNc1ccc(-c2ccc([N+](=O)[O-])cc2)cn1`, the growth inhibition was 18% in test [1] (setting [7]); 47% in test [1] (setting [8]); 25.4% in test [1] (at 50.0 µM); 11% in test [2] (setting [7]); 37% in test [2] (setting [8]); 5.85% in test [2] (at 50.0 µM). The growth inhibition in test [3] (setting [7]) is 8%; in test [3] (setting [8]), 31%; in test [3] (at 50.0 µM), 30.6%; in test [4] (setting [7]) it was 26%; in test [4] (setting [8]), 31%; in test [4] (at 50.0 µM) it was 34.2%. In addition, the growth inhibition in test [5] (setting [7]) was 14%; in test [5] (setting [8]) it was 18%; in test [5] (at 50.0 µM), -11.7%; in test [6] (setting [7]) it was 10%; in test [6] (setting [8]), 48%; in test [6] (at 50.0 µM), 30.1%.

For the compound `Cc1ccccc1NC(=O)Cc1csc(N=Nc2c(O)[nH]c3ccccc23)n1`, the growth inhibition in test [1] (setting [7]) was 18%; in test [1] (setting [8]), 17%; in test [1] (at 50.0 µM), -33.6%; in test [2] (setting [7]), 1%; in test [2] (setting [8]), 1%; in test [2] (at 50.0 µM), -42.9%. In addition, the growth inhibition in test [3] (setting [7]) was 1%; in test [3] (setting [8]), -2%; in test [3] (at 50.0 µM), -6.95%; in test [4] (setting [7]), 9%; in test [4] (setting [8]), -6%; in test [4] (at 50.0 µM), -12.1%. The growth inhibition in test [5] (setting [7]) was 25%; in test [5] (setting [8]) it was 25%; in test [5] (at 50.0 µM), -11.1%; in test [6] (setting [7]), 15%; in test [6] (setting [8]) it was 17%; in test [6] (at 50.0 µM), -27.7%.

For the compound `COc1cc(/C=C2\S/C(=N/Nc3nc(-c4ccc(Br)cc4)cs3)NC2=O)cc(OC)c1OC`, the growth inhibition in test [1] (setting [7]) is -2%; in test [1] (setting [8]), 67%; in test [1] (at 50.0 µM), 84.8% (active); in test [2] (setting [7]), -23%; in test [2] (setting [8]) it was 74% (active); in test [2] (at 50.0 µM), 76.2% (active). Also, the growth inhibition is -9% in test [3] (setting [7]); 86% (active) in test [3] (setting [8]); 97.8% (active) in test [3] (at 50.0 µM); -6% in test [4] (setting [7]); 71% (active) in test [4] (setting [8]); 80.2% (active) in test [4] (at 50.0 µM). Further, the growth inhibition in test [5] (setting [7]) was 31%; in test [5] (setting [8]), 97% (active); in test [5] (at 50.0 µM) it was 95.3% (active); in test [6] (setting [7]), 2%; in test [6] (setting [8]) it was 75% (active); in test [6] (at 50.0 µM), 91.5% (active).

For the compound `CCOc1ccc2c(c1)n([O-])c1ccccc1[n+]2=O`, the growth inhibition in test [1] (setting [7]) is 88% (active); in test [1] (setting [8]), 98% (active); in test [1] (at 50.0 µM) it was 56%; in test [2] (setting [7]) it was 12%; in test [2] (setting [8]), 99% (active); in test [2] (at 50.0 µM), 97.4% (active). For the same compound, the growth inhibition in test [3] (setting [7]) was 55%; in test [3] (setting [8]), 99% (active); in test [3] (at 50.0 µM) it was 99.2% (active); in test [4] (setting [7]), 31%; in test [4] (setting [8]), 98% (active); in test [4] (at 50.0 µM), 98.1% (active). Further, the growth inhibition was 17% in test [5] (setting [7]); 98% (active) in test [5] (setting [8]); 98.8% (active) in test [5] (at 50.0 µM); 81% (active) in test [6] (setting [7]); 98% (active) in test [6] (setting [8]); 99.1% (active) in test [6] (at 50.0 µM).

On to `CCOC1(OCC)C(C)C(c2ccccc2)C(c2ccccc2)C1C` (configuration not stated), for which the growth inhibition in test [1] (setting [7]) is -3%; in test [1] (setting [8]) it was -1%; in test [1] (at 50.0 µM), 79.3% (active); in test [2] (setting [7]) it was -6%; in test [2] (setting [8]) it was -4%; in test [2] (at 50.0 µM), 98.8% (active). Besides, the growth inhibition in test [3] (setting [7]) is -8%; in test [3] (setting [8]) it was 13%; in test [3] (at 50.0 µM), 8.1%; in test [4] (setting [7]), -4%; in test [4] (setting [8]) it was -2%; in test [4] (at 50.0 µM), 98.5% (active). The growth inhibition in test [5] (setting [7]) is -8%; in test [5] (setting [8]), -5%; in test [5] (at 50.0 µM), 99% (active); in test [6] (setting [7]), -9%; in test [6] (setting [8]), 9%; in test [6] (at 50.0 µM), 98.7% (active).
